Experimental data as given in the supplement of paper PMC3334620.
The full ranking holds about 33,000 sequences; the median of “E-score (-0.5 to 0.5)” is about -0.016, and the highest 2% start at about 0.3. This is one part of a sample in which the highest values are shown more often than they occur.

What follows are sequences tested against T1, Yer184c (UniProt P39961) (assay: PBM E-score (8-mer binding enrichment) (E-score (-0.5 to 0.5)); higher = stronger / more preferred TF binding). Conditions: protein concentration: 100 nM; construct: GST-full length.
T1 sequence: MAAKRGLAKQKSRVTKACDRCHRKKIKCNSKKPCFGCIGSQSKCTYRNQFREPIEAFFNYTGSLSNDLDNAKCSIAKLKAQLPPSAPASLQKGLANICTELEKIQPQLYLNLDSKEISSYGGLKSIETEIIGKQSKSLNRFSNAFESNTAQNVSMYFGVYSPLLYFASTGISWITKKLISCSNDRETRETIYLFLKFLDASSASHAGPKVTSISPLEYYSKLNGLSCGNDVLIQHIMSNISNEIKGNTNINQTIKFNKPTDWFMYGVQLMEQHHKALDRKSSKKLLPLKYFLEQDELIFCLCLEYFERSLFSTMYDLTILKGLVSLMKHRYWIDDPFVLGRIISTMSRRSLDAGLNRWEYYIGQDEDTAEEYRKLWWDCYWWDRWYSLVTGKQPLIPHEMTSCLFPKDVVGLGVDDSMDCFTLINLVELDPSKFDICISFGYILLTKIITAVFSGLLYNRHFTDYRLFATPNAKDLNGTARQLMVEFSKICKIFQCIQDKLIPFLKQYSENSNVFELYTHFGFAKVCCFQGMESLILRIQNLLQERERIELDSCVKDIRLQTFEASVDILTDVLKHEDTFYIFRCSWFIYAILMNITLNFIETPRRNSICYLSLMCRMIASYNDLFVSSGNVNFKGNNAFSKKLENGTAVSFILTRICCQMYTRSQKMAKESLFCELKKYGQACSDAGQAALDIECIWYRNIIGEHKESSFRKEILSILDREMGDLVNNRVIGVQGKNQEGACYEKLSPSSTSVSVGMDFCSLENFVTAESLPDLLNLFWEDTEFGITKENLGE
Summary of the method: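 Universal all-10-mer Agilent arrays, fresh or stripped once, were converted to double-stranded form by primer extension. GST-tagged yeast transcription factors from PURExpress in vitro transcription/translation, full-length or DNA-binding domain only, were applied at about 100-200 nM and detected with fluorescent anti-GST. After masliner normalisation, the Universal PBM Analysis Suite scored each ungapped eight-base word together with its reverse complement by E-score.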

Compared with TATCGGCA, CCTCGGCC is higher in “PBM E-score” value: 0.213 for the first, 0.257 for the second.

Going from CCTCGGCA to ACTCGGCC, the “PBM E-score” value falls from 0.367 to 0.121.

Going from ACTCGGCG to ACTCGGCT, the “PBM E-score” value falls from 0.325 to 0.209.

Going from CGAACACC to AATGGCCA, the “PBM E-score” value falls from 0.0223 to -0.256.

Going from ACGGATTG to CATCCGTA, the “PBM E-score” value rises from 0.161 to 0.206.

Going from CTTCCGTC to ATTCCGTC, the “PBM E-score” value falls from 0.209 to 0.149.

Compared with GTTCCGTA, ATTCCGTA is higher in “PBM E-score” value: 0.276 for the first, 0.322 for the second.

Compared with ATTCCGTG, CTTCCGTA is higher in “PBM E-score” value: 0.313 for the first, 0.322 for the second.

Compared with ACTCCGTG, ATTCCGCG is higher in “PBM E-score” value: 0.1 for the first, 0.242 for the second.

First: CCTGCGAG
Second: CGTAGCTC
The “PBM E-score” value of the first is higher: 0.00158 for the first, -0.0585 for the second.

First: AGTTCACG
Second: CCCCAATA
The “PBM E-score” value of the first is higher: -0.0529 for the first, -0.244 for the second.

Compared with ACGCCAAT, ATTCTTCC is higher in “PBM E-score” value: -0.0124 for the first, 0.083 for the second.

Going from ACCGGGAT to CAGTTAGA, the “PBM E-score” value falls from 0.256 to -0.0352.

First: ATAAGATC
Second: CCGAATCA
The “PBM E-score” value of the first is lower: -0.0275 for the first, 0.233 for the second.

First: CCGAATTC
Second: ACGAATTC
The “PBM E-score” value of the first is higher: 0.334 for the first, 0.113 for the second.

First: CCGAATTA
Second: ACGAATCC
The “PBM E-score” value of the first is higher: 0.231 for the first, 0.115 for the second.

Going from CCGAATCC to TACGCTAA, the “PBM E-score” value falls from 0.322 to 0.0349.

Compared with GTAACTCA, AGATCTAA is higher in “PBM E-score” value: -0.0122 for the first, 0.0189 for the second.

Going from AGTCTTGG to TACCAAAA, the “PBM E-score” value rises from -0.0577 to 0.0716.

Compared with AACCAAAA, GACAAAAA is higher in “PBM E-score” value: 0.0925 for the first, 0.333 for the second.

Compared with GACAAAAC, GACCAAAA is higher in “PBM E-score” value: 0.0933 for the first, 0.309 for the second.

Compared with GACAAGAA, AATAATAG is lower in “PBM E-score” value: 0.151 for the first, 0.00819 for the second.

First: AATAATAC
Second: AGTAATAC
The “PBM E-score” value of the first is higher: 0.232 for the first, 0.106 for the second.

Going from AGTAATAT to AACAATAT, the “PBM E-score” value rises from 0.338 to 0.352.

First: AATAATAT
Second: AGTAATAG
The “PBM E-score” value of the first is higher: 0.333 for the first, -0.00505 for the second.

Going from AACAATAA to AACAATAC, the “PBM E-score” value falls from 0.255 to 0.0929.

Going from CAACATCG to CCCACGAC, the “PBM E-score” value falls from 0.0608 to -0.199.

Going from GTTAGAGA to ACCTGCTA, the “PBM E-score” value rises from -0.0529 to -0.00094.

Compared with CCTGAGTC, ATATGATA is higher in “PBM E-score” value: -0.0246 for the first, 0.325 for the second.

Compared with GTATGATA, CTATGATA is lower in “PBM E-score” value: 0.226 for the first, 0.162 for the second.

Compared with CTGCAACA, CACAATCA is lower in “PBM E-score” value: 0.152 for the first, 0.00768 for the second.

Going from AGGAAATA to GGGAAATA, the “PBM E-score” value falls from 0.249 to 0.0562.

Going from CGGAAATC to AGGAAATC, the “PBM E-score” value falls from 0.315 to 0.0763.

First: CGGAAATA
Second: CTGAAATC
The “PBM E-score” value of the first is higher: 0.424 for the first, 0.0356 for the second.

First: GGACTTTA
Second: AGTAGGTC
The “PBM E-score” value of the first is higher: 0.156 for the first, -0.225 for the second.

First: CTGCGCAA
Second: ATGGTACG
The “PBM E-score” value of the first is lower: -0.0246 for the first, 0.0122 for the second.

Compared with ACTGTTGA, CCGGCGAA is higher in “PBM E-score” value: -0.0706 for the first, 0.35 for the second.

Compared with TCGGCGAA, CCGGCGGC is lower in “PBM E-score” value: 0.294 for the first, 0.291 for the second.

First: GCGGCGAA
Second: GCGGCGTA
The “PBM E-score” value of the first is higher: 0.27 for the first, -0.0609 for the second.

First: CCGGCGTA
Second: GCGGCGGA
The “PBM E-score” value of the first is higher: 0.313 for the first, 0.193 for the second.

Compared with ACGGCGTA, CCGGCGGA is higher in “PBM E-score” value: 0.0111 for the first, 0.369 for the second.

Going from TATCTAAA to CACTGCGA, the “PBM E-score” value falls from 0.0877 to -0.0568.

Compared with AGGTAGGA, GGAGTGCC is higher in “PBM E-score” value: -0.06 for the first, 0.0423 for the second.

Compared with TACTATGA, ACGGAAAG is higher in “PBM E-score” value: 0.142 for the first, 0.231 for the second.

Compared with CCGGAAAG, CGGGAAAG is lower in “PBM E-score” value: 0.312 for the first, 0.138 for the second.

Going from CAGGAAAC to CCGGAAAC, the “PBM E-score” value rises from 0.117 to 0.396.

Compared with CGGGAAAC, CCCACGAA is lower in “PBM E-score” value: 0.286 for the first, -0.0234 for the second.

First: CAGCGTCC
Second: TTAGGCAA
The “PBM E-score” value of the first is higher: -0.0361 for the first, -0.168 for the second.

Compared with AGAACAGA, GAGTATGC is lower in “PBM E-score” value: 0.0872 for the first, -0.00892 for the second.

First: CCGGGGAA
Second: ACGGGAAA
The “PBM E-score” value of the first is higher: 0.267 for the first, 0.159 for the second.

Going from TCGGGAAA to GCGGGAAA, the “PBM E-score” value falls from 0.309 to 0.223.

First: CGGGGAAA
Second: CCGGGAAA
The “PBM E-score” value of the first is lower: 0.15 for the first, 0.35 for the second.

Compared with AGTGCTTG, CCTTCTAG is lower in “PBM E-score” value: -0.109 for the first, -0.237 for the second.

Compared with ATAGAAAA, ATAGAAAG is lower in “PBM E-score” value: -0.0185 for the first, -0.0692 for the second.

First: ATAGAAAT
Second: ACAGGCCC
The “PBM E-score” value of the first is higher: 0.318 for the first, -0.349 for the second.

Compared with ACATTAAG, GCCCGGGA is higher in “PBM E-score” value: 0.132 for the first, 0.282 for the second.

Compared with CCCCGGGA, ACCCGGGA is higher in “PBM E-score” value: 0.119 for the first, 0.367 for the second.

Going from ACCCGGGC to ACCCGGGT, the “PBM E-score” value rises from 0.233 to 0.299.

First: TCCCGGGA
Second: GGCCTGGA
The “PBM E-score” value of the first is higher: 0.337 for the first, -0.213 for the second.

Compared with TGCAAAAA, AACGGAAC is higher in “PBM E-score” value: 0.00535 for the first, 0.333 for the second.

Going from AACGGACC to AACGGAGT, the “PBM E-score” value rises from 0.185 to 0.312.

Compared with TACGGGAA, TACGGAAA is higher in “PBM E-score” value: 0.142 for the first, 0.362 for the second.

Going from CACGGAGC to GACGGAAC, the “PBM E-score” value falls from 0.14 to 0.125.

First: AACGGAGC
Second: GACGGAAA
The “PBM E-score” value of the first is lower: -0.0449 for the first, 0.213 for the second.

Going from CACGGACC to AACGGAGA, the “PBM E-score” value falls from 0.192 to 0.107.

Going from CACGGAAC to TCTATGCA, the “PBM E-score” value falls from 0.349 to 0.0433.

Going from AGAACGGC to CTCGAAAA, the “PBM E-score” value falls from 0.176 to -0.0323.

First: CATCTGCA
Second: CCACTAAA
The “PBM E-score” value of the first is lower: -0.0527 for the first, -0.0267 for the second.

Compared with GCAAGGGC, ACTGCCTC is higher in “PBM E-score” value: -0.274 for the first, -0.229 for the second.

Going from AGATTAGG to AGATGGCG, the “PBM E-score” value rises from -0.068 to 0.0474.

Compared with AACGGAAA, AACGGAAG is lower in “PBM E-score” value: 0.408 for the first, 0.179 for the second.

Going from AACGGAAT to CTCGGAAA, the “PBM E-score” value falls from 0.365 to 0.289.

First: GTCGGAAC
Second: CAAGGAAA
The “PBM E-score” value of the first is higher: 0.217 for the first, -0.0602 for the second.

Compared with CTCGGAAC, AACGGACA is lower in “PBM E-score” value: 0.358 for the first, 0.202 for the second.

Compared with AGCGGAAT, CACGGAAG is higher in “PBM E-score” value: 0.0752 for the first, 0.149 for the second.

First: CACGGAAA
Second: AACGGGAA
The “PBM E-score” value of the first is higher: 0.345 for the first, 0.25 for the second.

Compared with AATAGTGT, ATCAGTAA is lower in “PBM E-score” value: 0.267 for the first, 0.166 for the second.

Compared with GAATAGGA, GCGATCAC is lower in “PBM E-score” value: 0.0511 for the first, -0.19 for the second.

Compared with ACTTCTAG, GTCACTTA is higher in “PBM E-score” value: -0.28 for the first, 0.122 for the second.

Compared with AGGGACTG, GGACCTGA is higher in “PBM E-score” value: -0.316 for the first, -0.0219 for the second.

First: ATACATAT
Second: AGGATCAA
The “PBM E-score” value of the first is higher: 0.255 for the first, 0.14 for the second.

First: ATACTGCG
Second: CAGGATCG
The “PBM E-score” value of the first is lower: -0.0752 for the first, -0.0543 for the second.

Going from TCAGATCA to TAGGATCA, the “PBM E-score” value rises from -0.00186 to -0.0016.

Compared with ACGGATCA, ACGGATCG is lower in “PBM E-score” value: 0.248 for the first, 0.0937 for the second.

Compared with CCGGATCC, GCGGATCC is lower in “PBM E-score” value: 0.372 for the first, 0.161 for the second.

Going from CCGGATCA to GCGGATCA, the “PBM E-score” value falls from 0.328 to 0.105.

Going from TCGGATCA to ACGGATCC, the “PBM E-score” value falls from 0.31 to 0.288.

With CCGGATCG the “PBM E-score” value was 0.352.
